Experimental data from PubChem BioAssay (NCATS).
Results filed as inconclusive are left out. Calls of active or inactive are those of the source. Unless noted, calls follow the shape of the dose curve; as a rule, active = well fitted curve in the direction sought with a large enough effect; inconclusive = small, poorly fitted or top-dose-only effect, or another doubt; inactive = no such curve, though single readings can be large; an effect the other way counts as inactive or inconclusive.

What was measured:
[1] = Cellular Toxicity (caspase-3) MRC-5 (AID 659);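 also: 0% = DMSO basal and 100% = 10 µM staurosporine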
Outline: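 Concentration-dependent caspase 3/7 activation is measured in human normal lung fibroblasts (MRC-5) following 16-hour treatment. AC50 values come from standard Hill-equation modeling of luminescence normalized to DMSO and 10 uM staurosporine.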

[2] = Cellular Toxicity (caspase-3) Mesangial (AID 660);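 also: combined caspase 3 and 7 activity read by Caspase-Glo luminescence; cells exposed to compound for 16 h before the caspase read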
Outline: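 Human renal glomerular mesangial cells, 1000/well, 5 h at 37 C before 16 h compound treatment. Caspase-Glo 3/7 luminescence after 20 min; normalized to DMSO and 100 uM tamoxifen, AC50 from Hill fit.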

[3] = Cellular Toxicity (caspase-3) SK-N-SH (AID 661);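 also: 0% = DMSO basal and 100% = 10 µM staurosporine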
Outline: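 Human SK-N-SH neuroblastoma cells, 1500/well, were exposed to compounds for 16 hours at 37 °C. Caspase-Glo 3/7 luminescence was normalized to DMSO (basal) and 10 uM staurosporine (100%), and AC50 came from a Hill fit.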

[4] = Cellular Toxicity (caspase-3) H-4-II-E (AID 663); settings: Potency: caspase-3 activation;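 also: cells exposed to compound for 16 hr before readout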
Outline: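 Apoptosis induction is scored as increased luminescence from caspase 3/7 substrate cleavage in rat hepatoma H-4-II-E cells exposed to compound for 16 hr. Activity is scaled between DMSO and 100 uM tamoxifen.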

[5] = Cellular Toxicity (caspase-3) Hek293 (AID 664); settings: HEK293 caspase-3 activation, DMSO = 0%, 100 µM tamoxifen = 100%; at 92.2 µM (top of the series);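 also: cells exposed to compound for 16 h at 37 °C before readout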
Outline: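 HEK293 cells in complete medium treated 16 h at 37 °C, then Caspase-Glo 3/7 luminescence read after 20 min at room temperature. Normalized to DMSO and 100 uM tamoxifen; AC50 from Hill fit of concentration-response.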

[6] = Cellular Toxicity (caspase-3) N2a (AID 665);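 also: compound exposure lasted 16 h at 37 °C before readout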
Outline: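 Mouse N2a neuroblastoma cells, 1500 per well, treated 16 h at 37 °C in complete medium; caspase-3/7 activity by Caspase-Glo luminescence after 1 h. Normalized to DMSO and 10 uM staurosporine; AC50 from Hill fits.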

[7] = Cellular Toxicity (caspase-3) Renal Proximal Tubule (AID 667); settings: Potency: caspase-3 activation;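 also: cells exposed to compound for 16 hours at 37 °C before detection; 0% = DMSO basal and 100% = 10 µM staurosporine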
Outline: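 Freshly isolated primary rat kidney proximal tubule cells, 1000/well, treated 16 hr at 37 °C, then Caspase-Glo 3/7 luminescence after 1 hr. Normalized to DMSO and 10 uM staurosporine; AC50 from Hill fit.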

[8] = MultiTox-Fluor Cytotoxicity Assay - LYMP1-001 - Dead Cells (AID 946);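 also: 0% = DMSO and 100% = tetraoctylammonium bromide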
Outline: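 AC50 from Hill fit of concentration-response; data normalized to DMSO (basal) and 15 uM tetraoctylammonium bromide (100%). LYMP1-001 lymphoblastoid cells, 2500/well, 16 hr compound at 37 C; dead-cell protease fluorescence, Ex/Em 485/520.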

[9] = Cell Viability - LYMP1-002 - Assay at 16 hr (AID 948);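 also: 0% = DMSO alone and full effect = 92 µM tetraoctylammonium bromide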
Outline: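 LYMP1-002 human lymphoblastoid cells, 2500/well, were treated with compounds for 16 hr at 37 C in complete medium. Viability was read as intracellular ATP by CellTiter-Glo luminescence, and AC50 was derived from a Hill fit to concentration-response data.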

[10] = MultiTox-Fluor Cytotoxicity Assay - LYMP1-002 - Live Cells (AID 955); also: % is scaled to controls: 0 for no effect and ±100 for the full control effect
Outline: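 Human lymphoblastoid LYMP1-002 cells, 2500/well, treated 16 h at 37 C in complete medium. Live-cell protease activity via GF-AFC fluorescence (Ex/Em 405/510) after 60 min reagent incubation; AC50 from Hill fits.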

[11] = MultiTox-Fluor Cytotoxicity Assay - LYMP1-003 - Dead Cells (AID 961);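 also: 0% = DMSO and 100% = tetraoctylammonium bromide; nearly all actives have a fitted effect of over 70% in size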
Outline: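 Human lymphoblastoid LYMP1-003 cells (2500/well) were treated with compounds for 16 hr at 37 C in complete medium. Dead-cell protease release was read by bis-AAF-R110 fluorescence (Ex/Em 485/520). AC50 came from Hill fits, normalized to DMSO and 15 uM tetraoctylammonium bromide.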

[12] = MultiTox-Fluor Cytotoxicity Assay - LYMP1-003 - Live Cells (AID 962);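 also: 0% = DMSO only and full loss = 92 µM tetraoctylammonium bromide; cytotoxic hits lower the live-cell protease signal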
Outline: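 LYMP1-003 lymphoblastoid cells, 2500/well in complete medium, treated 16 h at 37 C; live-cell protease cleavage of GF-AFC read by fluorescence (Ex/Em 405/510) after 60 min reagent; AC50 from Hill fits of concentration-response.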

[13] = Cell Viability - LYMP1-003 - Assay at 24 hr (AID 963);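 also: plate controls were DMSO only for no effect and tetraoctylammonium bromide positive control for full effect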
Outline: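 Human lymphoblastoid LYMP1-003 cells, 2500/well, treated 24 h at 37 C in complete medium. Viability read as intracellular ATP by CellTiter-Glo luminescence after 30 min at room temperature; AC50 from Hill-equation fits of qHTS concentration-response.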

[14] = Cell Viability - LYMP2-003 (AID 965);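 also: cells exposed to compounds for 24 h before reading; 0% = DMSO only and full effect = 92 µM tetraoctylammonium bromide; nearly all actives have a fitted effect of over 50% in size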
Outline: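 Human lymphoblastoid LYMP2-003 cells, 2500/well, exposed to compounds for 24 h at 37 C in complete medium. Viability read as intracellular ATP by CellTiter-Glo luminescence; AC50 from Hill-equation fits of qHTS concentration-response data.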

[15] = Cell Viability - LYMP2-004 (AID 966);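 also: plate controls were DMSO only for no effect and tetraoctylammonium bromide control for full effect; nearly all actives have a fitted effect of over 65% in size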
Outline: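 Lymphoblastoid LYMP2-004 cells, 2500 per well, were preincubated for 5 hr and then treated with compound for 24 h at 37 C in complete medium. Viability was read as cellular ATP by CellTiter-Glo luminescence, and AC50 values were taken from Hill fits to concentration-response data.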

[16] = Cell Viability - LYMP2-005 (AID 967);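 also: plate controls were DMSO only for no effect and 92 µM tetraoctylammonium bromide control for full effect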
Outline: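 Human lymphoblastoid LYMP2-005 cells, 2,500 per well in complete medium, rested 5 h at 37C then compound-treated 24 h at 37C. Intracellular ATP read by CellTiter-Glo luminescence after 30 min at room temperature; AC50 from Hill-equation fits of concentration-response data.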

[17] = qHTS assay for small molecule antagonists of the retinoid-related orphan receptor gamma (ROR-gamma) signaling pathway - cell viability counter screen (AID 720652; active = well fitted curve in the direction sought with a large enough effect in the repeat runs; an effect the other way counts as inactive or inconclusive;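 also: CHO reporter cells with doxycycline-induced ROR-gamma expression; compound exposure lasted 16 hr before ATP read; % is scaled to controls: 0 for no effect and ±100 for the full control effect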)
Outline: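 CHO cells carrying TET-inducible ROR and RORE-luciferase reporter, plated 5 hr, then dosed with compound plus doxycycline. After 16 hr at 37 C, viability read as intracellular ATP by CellTiter-Glo luminescence.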

[18] = qHTS assay for small molecule agonists of the antioxidant response element (ARE) signaling pathway measured by Nrf2-dependant transcriptional activity - cell viability counter screen (AID 720653; active = well fitted curve in the direction sought with a large enough effect in the repeat runs; an effect the other way counts as inactive or inconclusive; also: % is scaled to controls: 0 for no effect and ±100 for the full control effect); settings: ARE-bla HepG2 viability, CellTiter-Glo ATP luminescence, 16 h; max response: active compounds read low
Outline: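 Cytotoxicity counter screen: intracellular ATP quantified by CellTiter-Glo luminescence in the same ARE-bla HepG2 plates, after 16 h compound exposure and a 2 h beta-lactamase substrate step.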

[19] = qHTS assay for cell viability of HEK293 cells (AID 743288); settings: ATP luminescence (CellTiter-Glo), 18 h; max response: active compounds read low; also: % is scaled to controls: 0 for no effect and ±100 for the full control effect; nearly all actives have a fitted effect of over 50% in size
Outline: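 Parental HEK293 cells, 2,000 per well, preincubated at least 5 h at 37 C, then exposed to compounds in DMSO for 18 h at 37 C. Viability by CellTiter-Glo ATP luminescence after 30 min at room temperature.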

[20] = qHTS assay for cell viability of the p53RE-bla HCT-116 cell line (AID 743292); also: % is scaled to controls: 0 for no effect and ±100 for the full control effect; nearly all actives have a fitted effect of over 55% in size
Outline: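 HCT-116 p53RE-bla cells seeded 4,000/well; 5 h at 37 C; compound (DMSO) added; 16 h at 37 C; CellTiter-Glo added, 30 min RT; luminescence read.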

O=C(O)c1cc(N=Nc2ccc([N+](=O)[O-])cc2)ccc1O
inactive: outcome [1] | outcome [2] | outcome [3] | Potency [4] | caspase-3 activation [5] -10.9% | outcome [6] | Potency [7] | Potency [8] | Potency [9] | outcome [10] | Potency [11] | Potency [12] | Potency [13] | Potency [14] | Potency [15] | Potency [16] | Potency [17] | max response [18] -5.1% | max response [19] 6.02% | Potency [20]
